# Data: PubChem BioAssay AID2314 (National Center for Advancing Translational Sciences (NCATS), 2010)
# Among all 300,000 compounds or so, about 37,000 (12%) were called active. The sample as a whole holds a higher share of actives than the screen did. Values without a mark were called inactive. No stated cut-off is given here; in the data, active means max response mostly above about 13% (no sharp cut-off); inactive means mostly below about 14%.
# Experiment: Cycloheximide Counterscreen for Small Molecule Inhibitors of Shiga Toxin; further: read at 38.3 µM for the half of the compounds with a filed dose; 0% is about no effect
# Conditions: cell reporter, cycloheximide protein synthesis inhibition counterscreen; stronger effect = higher value
row,SMILES,max response
1,NC(N)=Nc1nc(-c2ccccc2)c2cc(Cl)ccc2n1,-10.2%
2,O=C(CN1CCN(Cc2ccccc2)CC1)Nc1ccc(F)c(F)c1,2.05%
3,Cc1ccc(CNC(=O)CN2CCN(Cc3ccc(Cl)cc3)C2=O)cc1,-4.69%
4,Cc1ccc(CN2C(=O)N/C(=C/c3cc(C)n(-c4ccccn4)c3C)C2=O)cc1,33.6% (active)
5,NNc1nc2c(Cl)cccc2s1,53.2% (active)
6,COc1ccc(NC(=O)CCNC(=O)Cn2cnc3sc4c(c3c2=O)CCCC4)cc1OC,-3.75%
7,CC(C)(C)c1ccc(SCCc2ccncc2)cc1,12.3% (active)
8,COc1cc(SC)ccc1C(=O)N(Cc1ccccc1)c1ccccc1,-0.326%
9,Cc1cnc(CN(C)C(=O)CC2C(=O)NCCN2Cc2cccc(F)c2F)[nH]1 (centres undefined),3.11%
10,Cc1nn(C)c(Cl)c1CN1CCC(Oc2ccc(C(=O)N3CCCC3)cc2)CC1,0.779%
11,CSc1ccccc1OCc1cc(C(=O)N2C[C@H]3CC[C@H]2C3)no1,45.3% (active)
12,Cc1cccc(NC(=O)Nc2cccc(Oc3c(F)c(F)c(F)c(F)c3F)c2)c1,7.92%
13,COc1ccc(OCC(=O)N2CCN(C(=O)c3cccs3)CC2)cc1,-2.3%
14,Cc1ccc(OC(=O)c2c(C)nn(-c3ccccc3)c2C)cc1,47.6% (active)
15,O=c1c2ccccc2nc2n1C(CSCc1ccccc1)CS2 (centres undefined),-1.46%
16,CC(=O)/C(=N\Nc1ccc(Cl)cc1Cl)Sc1cccc2cccnc12,19.1% (active)
17,COC(=O)c1ccc2c(C(C)(C)O)c(C(C)(C)O)[nH]c2c1,14.2% (active)
18,COc1ccc(-c2nn(-c3ccccc3)cc2C(=O)Nc2nc(CC(C)=O)ns2)cc1,9.17%
19,CNC(=O)/C(C#N)=C/c1c(F)cccc1Cl,15.7% (active)
20,Cc1ccc(NS(=O)(=O)c2ccc3c(c2)oc(=O)n3C)c(C)c1,0.896%
21,CS(=O)(=O)c1ccc2nc(NC(=O)CN3CCCCCC3)sc2c1,-1.48%
22,CCOc1cc(/C=N/NC(=O)c2cc(-c3ccccc3)nc3ccccc23)ccc1O,17.7% (active)
23,CCOC(=O)C1C(c2ccc(O)cc2)NC(=O)NC1(O)C(F)(F)F (centres undefined),-1.88%
24,O=C(Nc1nsc(-c2ccccc2)n1)c1ccncc1,15.5% (active)

row,SMILES,max response
1,Cc1c(NC(=S)NCc2ccc(F)cc2)cccc1[N+](=O)[O-],-2.87%
2,O=C(O)CCC(=O)N(Cc1ccco1)c1nc(-c2ccccc2)cs1,-1.24%
3,CC(=O)N/N=C/c1cc2c(cc1[N+](=O)[O-])OCO2,-3%
4,C/C(=N\NS(=O)(=O)c1ccccc1)c1c(O)cc(C)oc1=O,3.15%
5,CCOC(=O)c1ccccc1C(=O)N1CCOCCOCCOCC1,-3.37%
6,COc1cccc(CNS(=O)(=O)c2ccc3c(c2)CC(C)N3C(C)=O)c1 (centres undefined),4.58%
7,O=C(O)CCCC(=O)Nc1ccc(Oc2cccc(C(F)(F)F)c2)nc1,5.78%
8,CCCSc1nsc(N)n1,22.8% (active)
9,CCN(CC)CCN(C(=O)c1cc(Cl)sc1Cl)c1nc2cc3c(cc2s1)OCO3,11.7%
10,O=C(Nc1nnc(Cc2ccc(Cl)cc2)s1)c1cccnc1,1.24%
11,Cc1ccc2nc(SCc3cn4c(C)cc(C)nc4n3)[nH]c2c1,-4.98%
12,CCOc1ccc(OCC(=O)Nc2c3c(nn2C(C)(C)C)CS(=O)(=O)C3)cc1,0.307%
13,CN1C(=O)/C(=C\c2cc(Br)cs2)c2ccccc21,46.4% (active)
14,CC(C)(C)NC(=O)CN(Cc1cccs1)C(=O)CNS(=O)(=O)c1ccccc1,15.6% (active)
15,COc1ccc(-c2ccc(C3C4C=CCCC4(C)C(=O)N3Cc3ccccc3)c(F)c2)cc1OC (centres undefined),12.4%
16,O=C1COc2ccc(C(=O)COC(=O)C3CC(O)CN3S(=O)(=O)c3ccc(Cl)cc3)cc2N1 (centres undefined),-1.44%
17,Cc1nnc(NC(=O)Nc2ccc(Cl)c(Cl)c2)s1,-2.3%
18,Cc1ccccc1CN1CCNC(=O)C1CC(=O)NCCC1=CCCCC1 (centres undefined),-4.14%
19,Cc1ccc(Cl)c(OCC(=O)N2CCc3ccccc3C2)c1,30% (active)
20,COc1cc(NC(=O)CSc2ccc(-c3cccnc3)nn2)cc(OC)c1,-2.34%
21,Cc1ccc(NC(=O)c2oc(=O)c3ccccc3c2-c2ccccc2)c(C)c1,-5.99%
22,CCCCC(CCC(=O)Nc1ccc(C(=O)OCC)cc1)C(=O)O (centres undefined),0.691%
23,O=S(=O)(c1ccc(Br)cc1)N1CCC(c2nc3ccccc3[nH]2)CC1,-3.07%
24,Cc1ccccc1C(=O)Nc1ccc(N2CCCCCC2)cc1,19% (active)

row,SMILES,max response
1,CCOc1cc(C(=O)O)ccc1OCCOc1ccccc1,-8.53%
2,COc1ccccc1-c1cc(C(=O)NCCCn2ccnc2)no1,-1.18%
3,O=C(COc1ccc2ccc(=O)oc2c1)NCC(O)c1ccccc1 (centres undefined),-10.7%
4,Cc1ccc(NS(=O)(=O)c2ccc(-c3coc(C)n3)cc2)c(C)c1,4.71%
5,CNC(=O)COC(=O)c1cc(-c2ccc(OC)cc2)nc2ccccc12,10.9%
6,Cn1ncc(N2CCN(S(=O)(=O)c3ccc(Br)cc3)CC2)c(Cl)c1=O,-6.65%
7,O=C(Nc1ccc(S(=O)(=O)N2CCc3ccccc3C2)cc1)c1ccccc1,-1.47%
8,CC(C)CNC(=S)Nc1ccc(F)cc1,-3.91%
9,COCCn1c(SCC(=O)Nc2cc(Cl)ccc2OC)nc2c(c1=O)SC(C)C2 (centres undefined),-1.62%
10,O=C(c1ccc2c(c1)OCO2)N1CCN(C(=O)c2ccco2)CC1,-3.05%
11,COc1cccc(N(CC(=O)NC2CCCC2)C(=O)Cn2nnc(-c3ccc(C)o3)n2)c1,-3.92%
12,CCOc1ccc(NC(=O)CN2CCN(CC(=O)Nc3ccc(OC)cc3)CC2)cc1,-1.52%
13,CC(O)c1cccc(NC(=O)Cc2cccc3ccccc23)c1 (centres undefined),-1.49%
14,COc1cc(/C=N/NC(=O)Nc2ccccc2)ccc1OCCOc1ccccc1C,-1.6%
15,CC(C)c1nnc(NC(=O)CCC(=O)N2CCN(c3cccc(Cl)c3)CC2)s1,4.84%
16,COc1ccc(C)cc1S(=O)(=O)N1CCN(S(=O)(=O)c2cc(C(=O)O)ccc2C)CC1,1.26%
17,CCCN(CCC)S(=O)(=O)c1ccc(C(=O)N2CC3CCC(CC3)C2)cc1,-1.36%
18,O=C(Nc1ccn(Cc2ccccc2)n1)c1cccc(F)c1,39% (active)
19,Cc1ccnc(Nc2nc3ccccc3s2)n1,55.1% (active)
20,CC(C)COC(=O)n1c(=O)oc2ccc(S(=O)(=O)N3CCCCC3)cc21,-3.35%
21,O=C(OCc1ccc(-c2ccccc2)cc1)c1cccc(O)c1,57.7% (active)
22,Cc1cccc(NC(=O)C(C)N2C(=O)C3C4CC(C(Br)C4Br)C3C2=O)c1 (centres undefined),-1.4%
23,O=C(NCCCN1CCOCC1)c1cc2c(s1)CCC2,15.4% (active)
24,O=C(Nc1cccc(Cl)c1)Nc1nnc(-c2ccccc2)o1,-4.47%

row,SMILES,max response
1,COc1cc(-c2cc(C(=O)OCC(=O)Nc3ccc4c(c3)OCO4)c3ccccc3n2)cc(OC)c1OC,4.65%
2,CCc1ccccc1NC(=O)CN(c1ccc(OC)cc1OC)S(=O)(=O)c1ccccc1[N+](=O)[O-],10.7%
3,Cc1cnc(NC(=O)c2ccc(Cl)nc2)s1,43.4% (active)
4,c1csc(-c2cn3c(n2)SCC3)c1,22.4% (active)
5,Cn1c2ccccc2c(=O)c2c(=O)n(Cc3ccco3)c(COc3ccccc3)nc21,-1.78%
6,COc1ccc(S(=O)(=O)Nc2ccc(O)c(Sc3nc4ccccc4s3)c2)cc1,1.12%
7,O=C(Nc1ccon1)c1cccc(Cl)c1,8.4%
8,CC(C)CNC(=O)C(=O)NCC(c1ccc2c(c1)OCO2)N1CCOCC1 (centres undefined),-4.38%
9,CCc1nnc(NC(=O)CCN(c2ccc(C)cc2)S(=O)(=O)c2ccccc2)s1,-1.73%
10,C=CCn1c(C)cc(C2=NNC(=NCC)SC2)c1C,-12%
11,C/C(=N\Nc1ccc([N+](=O)[O-])cc1)c1ccc(-n2nncc2C(C)(C)C)cc1,-3.73%
12,Cc1cccc(NC(=O)c2ccc3c(=O)n(CC4CCCO4)c(=S)[nH]c3c2)c1 (centres undefined),10.1%
13,N#Cc1cc([N+](=O)[O-])ccc1Oc1cccc(/C=N/NC(=O)c2ccc(Cl)cc2)c1,-2.97%
14,Cc1c(Cl)c([N+](=O)[O-])nn1Cc1ccc(C(=O)N/N=C\c2cc(Cl)ccc2O)o1,9.36%
15,O=C(Nc1cccc(NC(=O)c2ccccc2[N+](=O)[O-])c1)c1ccccc1Cl,-2.59%
16,COCCCn1c2nc3ccccc3nc2c2c(=O)n(Cc3ccc(Cl)cc3)c(C)nc21,1.89%
17,Cc1cc(C(=O)NC2CCCc3c2cnn3-c2cccc(C)c2C)c(C)o1 (centres undefined),0.915%
18,CC(=O)n1c(C=Nc2ccccc2)c(O)c2ccccc21,33.7% (active)
19,O=C(Nc1ccc(S(=O)(=O)N2CCCCC2)cc1)C1CC(=O)N(c2ccc(F)cc2)C1 (centres undefined),-1.91%
20,COc1ccc(S(=O)(=O)N2CCOC2CNC(=O)C(=O)NCc2ccc(F)cc2)cc1 (centres undefined),-1.46%
21,Cc1ccc(NC(=O)C(=O)NCC2CCN(C(=O)c3cccc([N+](=O)[O-])c3)CC2)cc1,3.94%
22,CCN(CC)c1ccc(/C=N/Nc2nc(C)cc(=O)[nH]2)cc1,1.51%
